Compounds with a hit are over-represented: about 18% of the library has one in this group of screens.
Six1-Eya2 blk – qHTS Assay for Inhibitors of the Six1/Eya2 Interaction | Homeobox protein SIX1 (Homo sapiens) + Protein phosphatase EYA2 (Homo sapiens), … | AID 651725, 2012 | activity change, % (concentration not given with the values) | 360,000 compounds, 0.56% hits | AlphaScreen GST-Six1/His-Eya2 binding, biochemical; active compounds read low; in the data active = activity change below about -65%; inconclusive = mostly about -30% to -63%
Target sequence (O00167 whole entry, looked up): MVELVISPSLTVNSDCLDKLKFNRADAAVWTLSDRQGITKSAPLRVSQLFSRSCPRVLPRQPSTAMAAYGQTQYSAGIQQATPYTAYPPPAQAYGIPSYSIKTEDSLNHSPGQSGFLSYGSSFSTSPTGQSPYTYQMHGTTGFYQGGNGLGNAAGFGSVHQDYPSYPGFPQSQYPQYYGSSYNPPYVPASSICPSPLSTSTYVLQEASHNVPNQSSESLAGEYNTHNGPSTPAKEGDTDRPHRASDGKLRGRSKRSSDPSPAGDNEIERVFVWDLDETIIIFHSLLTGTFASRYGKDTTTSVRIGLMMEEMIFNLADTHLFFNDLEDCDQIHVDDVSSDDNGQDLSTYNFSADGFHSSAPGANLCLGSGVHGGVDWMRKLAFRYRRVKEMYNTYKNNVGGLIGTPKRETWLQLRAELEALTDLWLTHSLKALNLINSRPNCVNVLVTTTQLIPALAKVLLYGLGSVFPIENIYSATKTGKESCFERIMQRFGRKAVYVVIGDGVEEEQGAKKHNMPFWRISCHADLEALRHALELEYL
Target sequence (Q15475 whole entry, looked up): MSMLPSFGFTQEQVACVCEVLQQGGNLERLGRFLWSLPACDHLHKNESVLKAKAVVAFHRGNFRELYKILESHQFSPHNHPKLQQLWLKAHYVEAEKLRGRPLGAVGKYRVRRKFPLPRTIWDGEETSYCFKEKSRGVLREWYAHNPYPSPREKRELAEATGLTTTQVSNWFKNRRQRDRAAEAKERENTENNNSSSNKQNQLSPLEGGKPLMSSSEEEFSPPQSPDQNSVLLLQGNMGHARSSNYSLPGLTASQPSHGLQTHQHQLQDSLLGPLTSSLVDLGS
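Homogeneous AlphaScreen proximity assay pairing GST-Six1 with His-tagged Eya2 (added as 5X mix: 250 nM and 500 nM) in 50 mM Tris pH 8.0, 300 mM NaCl, 1 mM TCEP. Glutathione donor and nickel acceptor beads; 1 h, 37 °C, dark.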
CtBP-E1A inh – qHTS Assay for Inhibitors of the CtBP/E1A Interaction | CtBP / adenovirus E1A interaction (AlphaScreen) | AlphaScreen GST-E1A/His-CtBP binding, 1536-well; active compounds read low | activity change, % (concentration not given with the values) | 340,000 compounds, 0.49% hits; in the data active = activity change below about -65%; inconclusive = mostly about -30% to -63%
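Protein mix (5X: 125 nM each GST-E1A, His-CtBP) was incubated with pinned compound 2 h at 37 deg C in dark, in 50 mM Tris pH 8.0 buffer with 300 mM NaCl. Glutathione donor and nickel acceptor beads followed; AlphaScreen signal read after 1 h.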
TDP1 cell CPT – qHTS for Inhibitors of human tyrosyl-DNA phosphodiesterase 1 (TDP1): qHTS in cells in presence of CPT | chicken DT40 Tdp1-/-;hTDP1 cells + 20 nM CPT, ATP luminescence, 48 h | Potency, µM (doses to about 46.2 µM), most hits filed as inhibitors | 420,000 compounds, 12% hits | AID 686979, 2013; note: nearly all actives have a fitted effect of over 55% in size
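Cell growth measured by CellTiter-Glo luminescence after a minimum 48 h, 37 C compound exposure with 20 nM CPT in Tdp1-knockout DT40 cells stably expressing hTDP1, seeded 400/well; qHTS titration format.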
TDP1 cell noCPT – qHTS for Inhibitors of human tyrosyl-DNA phosphodiesterase 1 (TDP1): qHTS in cells in absence of CPT | 420,000 compounds, 15% hits | Potency, µM (top dose mostly 46.2 µM), actives largely listed as inhibitors | DT40 Tdp1-/- hTDP1 cells, no CPT, ATP luminescence, 48 h; note: nearly all actives have a fitted effect of over 55% in size
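DT40 Tdp1-/-;hTDP1 cells, no CPT (DMSO vehicle only), 400 cells/well; compounds pin-transferred; ≥48 hr, 37 °C; CellTiter-Glo 30 min RT dark, luminescence read.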
IL1B secr inh – qHTS for Inhibitors of Inflammasome Signaling: IL-1-beta AlphaLISA Primary Screen; THP-1 LPS/ATP IL-1B secretion, AlphaLISA, 16 h; active compounds read low; activity change, % at 57.5 µM; 360,000 compounds, 4.7% hits; AID 743279, 2014; in the data active = activity change below about -50%; inconclusive = mostly about -30% to -49%
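THP-1 cells pretreated 1 hr with compounds (up to 57.5 uM final), then stimulated with LPS (250 ng/mL final) plus ATP (1.25 mM final); secreted IL-1B measured by AlphaLISA after 16 hr, decreased signal indicating inhibition.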
TDP1 inh – qHTS Assay for Inhibitors of Tyrosyl-DNA Phosphodiesterase (TDP1). Tyrosyl-DNA phosphodiesterase 1 (Homo sapiens), Q9NUW8. Potency, µM (doses to about 130 µM), hits mostly inhibitors. 350,000 compounds, 0.28% hits. AID 485290, 2010. recombinant TDP1, AlphaScreen DNA substrate cleavage; note: nearly all actives have a fitted effect of over 40% in size
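Steps: enzyme plus compound, 15 min RT; add biotin/phosphotyrosine-FITC oligonucleotide (15 nM final), react 5 min; add donor/acceptor beads (10 ug/ml final), 10 min; read AlphaScreen. Tdp1 at 1 nM final.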
Hits are given with their value; - = inactive; ? = inconclusive; . = no result shown; ! = a repeat was not active; [ ] = dose if it differs, or a comment. Unless noted, calls come from the whole dose curve; as a rule, active = well fitted curve in the direction sought with a large enough effect; inconclusive = small, poorly fitted or top-dose-only effect, or another doubt; inactive = no such curve, though single readings can be large; an effect the other way counts as inactive or inconclusive.

SMILES	Six1-Eya2 blk	CtBP-E1A inh	TDP1 cell CPT	TDP1 cell noCPT	IL1B secr inh	TDP1 inh
CCCCCCNc1nc(-c2ccc(OC)cc2)c(CCC(=O)O)s1	-	-	-	-	-	-
CN(C)CCCOC(=O)c1ccc(Br)cc1	-	-	-	-	-	-
COc1ccc(CCn2c(=N)c(C(=O)NC3CCCC3)cc3c(=O)n4ccccc4nc32)cc1	-	-	4.1µM	3.3µM	-83	-
Cc1ccc(C)c(S(=O)(=O)NNC(=O)Nc2ccccc2Cl)c1	-	-	-	-	-	-
N#CC1(NC(=O)COC(=O)Cc2c[nH]c3ccccc23)CCCCC1	-	-	-	-	-	.
O=C(COC(=O)/C=C/c1ccccc1)NNC(=O)c1ccccc1F	-	-	-	-	-	-
COc1ccccc1C(=O)NNC(=O)C1CC=CCC1 (configuration not stated)	-	-	-	-	-	35.5µM
S=C(NCCc1ccccc1)Nc1ccc(Cl)cc1	-	-	21µM	4.6µM	-	-
COc1cccc(-n2nc(-c3ccnn3-c3ccc(C)cc3)c(=O)n(C)c2=O)c1	-	-	?	-	-57.0	-
Cc1ccc(S(=O)(=O)CCC(=O)OCC(=O)N2CCc3ccccc32)cc1	-	-	-	-	-	-
CN1CCN(CCC(=O)N2c3ccccc3Sc3ccc(Cl)cc32)CC1	-	-	?	?	-	-
O=C(NCC1CCCCC1)c1cc(-c2cc(F)ccc2OCC2CCCO2)n[nH]1 (configuration not stated)	-	-	18µM	?	-56	.
Cc1onc(-c2ccccc2)c1C(=O)Nc1nc(-c2ccc(F)c(F)c2)cs1	-	-	?	25.9µM	-	-
Cc1ccc(-n2nc(C)c3c(C)c(CCC(=O)NCc4ccccc4Cl)c(C)nc32)cc1C	.	.	-	?	.	-
CC(C)c1nc(SCC(=O)N2CCCC2)c2ccccc2n1	-	-	-	?	?	-
NC(=O)c1cc2ccccc2o/c1=N\NC(=O)c1ccc(F)cc1	-	-	21µM	8.2µM	-	.
CN(C)c1nc(NCc2ccccc2)nc(N/N=C/c2cccc(Br)c2)n1	-	.	5.8µM	7.3µM	-	-
COC(=O)c1ccc(NC(=S)NC2CCCCC2C)cc1 (configuration not stated)	-	-	23µM	26µM	-	-
O=C(Nn1c(C2CCCCC2)nc2ccccc2c1=O)c1ccc(Cl)c([N+](=O)[O-])c1	-	-	?	?	-224	-
C[C@H]1COc2c(N3CCN(C)CC3)c(F)cc3c(=O)c(C(=O)O)cn1c23	-	-	?	9.2µM	-	-
Cn1c(C(=O)NCCc2ccccc2)cc2c(=O)n3ccccc3nc21	.	.	-	?	.	-
COc1ccc(-c2c(C(=O)c3ccccc3)[nH]c(N)c2C(=O)c2ccccc2)cc1OC	-	-	?	?	-	.
COc1ccc(NC(=O)c2ccco2)c(NC(=O)c2ccc([N+](=O)[O-])cc2)c1	-	-	-	-	-	-
CCS(=O)(=O)N1CCN(c2ncnc3sc(C)c(C)c23)CC1	-	-	-	?	-	-
COc1ccc(NC(=O)c2cccc(N3C(=O)C4C5C=CC(C6CC56)C4C3=O)c2)c(OC)c1 (configuration not stated)	-	-	?	?	-	-
SMILES	Six1-Eya2 blk	CtBP-E1A inh	TDP1 cell CPT	TDP1 cell noCPT	IL1B secr inh	TDP1 inh
CCOc1cc(NS(=O)(=O)c2ccc(NC(C)=O)cc2)c(OCC)cc1NC(=O)C(C)C	-	-	?	-	-	-
CCN(CC)S(=O)(=O)c1ccc(N2CCOCC2)c(NC(=O)C2CCCO2)c1 (configuration not stated)	-	-	-	-	-	-
O=C1CCCN1c1ccc([N+](=O)[O-])cc1	-	-	-	-	-	.
COc1ccc(Cl)cc1Nc1nc(-c2sc(NC(=O)c3ccccc3)nc2C)cs1	.	.	.	.	.	-
Cc1ccc(NS(=O)(=O)c2ccc(C)c(NC(=O)c3ccc(S(=O)(=O)N4CCCCCC4)cc3)c2)c(C)c1	-	-	18µM	10µM	-	.
c1ccc(-c2cccc(N3CCC4(CCNCC4)CC3)c2)cc1	.	.	9.2µM	8.2µM	.	.
CCCSCCCNC(=O)c1ccc2c(c1)sc1nc(-c3ccc(OCC)cc3)cn12	.	.	?	?	.	-
COc1ccc(-c2nc3cnc(OC)nc3n(-c3ccc(OC)cc3)c2=O)cc1	.	.	1.3µM	0.92µM	.	.
CCN1C/C(=C\c2cc(OC)c(OC)c(OC)c2)C2=NN(c3ccccc3)C(c3cc(OC)c(OC)c(OC)c3)C2C1 (configuration not stated)	-	-	6.5µM	5.8µM	-	.
CCc1cccc(C)c1NC(=O)CSc1nc2ccccc2nc1Cc1ccccc1	.	.	?	16µM	.	-
c1ccc(OCCCn2ccnc2)cc1	-	-	-	-	-	.
Cc1sc2ncnc(NCCN3CCOCC3)c2c1C	-	-	13µM	18µM	-	-
COc1ccc(C)cc1NC(=O)C1CCN(S(=O)(=O)c2ccc3[nH]c4c(c3c2)CCCCC4)CC1	.	.	-	?	.	-
COc1cccc(-c2ncc3ccccc3c2COC(=O)c2ccc(C(F)(F)F)cc2)c1	-	-	?	?	-	.
O=C1N[C@@H](c2ccccc2)COC(=O)[C@H](Cc2ccc(F)cc2)CC/C=C/C[C@H]1CC(=O)N(CCO)Cc1ccccc1	-	-	18µM	15µM	-	-
CCC1(CC)NC(=O)N(CC(=O)Nc2ccc(OCc3ccccc3)cc2)C1=O	-	-	?	18µM	-	-
c1ccn2cc(-c3ccc4c(c3)OCO4)cc2c1	-	-	16µM	?	-	-
